Data as given in PubChem BioAssay (Tox21).
Results filed as inconclusive are left out. Calls of active or inactive are those of the source. Unless noted, calls come from the whole dose curve; as a rule, active = well fitted curve in the direction sought with a large enough effect in the repeat runs; inconclusive = weak or mixed curves; inactive = no such curve, though single readings can be large; an effect the other way counts as inactive or inconclusive.

Tests used:
[1] = qHTS assay to identify small molecule agonists of H2AX (AID 1224845; active = well fitted activation curve with a large enough effect in the signal ratio in the repeat runs, not every such curve was filed as active; the % refers to the signal ratio)
In short: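 Wild-type CHO-K1 cells, plated overnight, exposed 3hr at 37C to 15 concentrations (0.76% DMSO final). Lysed, then HTRF anti-pH2AX (S139) cryptate and anti-H2AX-d2 antibodies, 24 hr room temperature; 665/620 nm emission read.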

[2] = qHTS assay to identify small molecule agonists of the hypoxia (HIF-1) signaling pathway (AID 1224846; active = well fitted activation curve with a large enough effect in the signal ratio in the repeat runs, not every such curve was filed as active; the % refers to the signal ratio)
In short: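 Agonist mode reporter screen. ME-180 cells stably expressing bla under HRE control received test compounds in DMSO for 17 hrs (37C, 5% CO2), and beta-lactamase activity was then detected with the CCF4-AM FRET substrate.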

[3] = qHTS assay to identify small molecule agonists of H2AX - cell viability counter screen (AID 1224847; calls by dose curve; note: top concentration of the series differs between compounds; nearly all actives have a fitted effect of over 30% in size)
In short: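 Cytotoxicity counter screen in wild-type CHO-K1 cells: a 3 hr compound treatment at 37C across 15 concentrations, followed by CellTiter-Glo luminescence to gauge viable cells.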

[4] = qHTS assay to identify small molecule agonists of the estrogen related receptor (ERR) signaling pathway from Tox21 library (AID 1224849; calls by dose curve; note: nearly all actives have a fitted effect of over 15% in size); conditions: ERR reporter cell line, ONE-Glo luciferase, 18 h; at 92.4 µM (top of the series) unless noted
In short: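 Quantitative HTS in agonist format: NTP ERR cell line, compounds transferred in DMSO after 6 h plating, 18 h incubation at 37 C, ONE-Glo luminescence endpoint.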

[5] = qHTS RealTime-Glo MT Cell Viability Assay in HepG2 cells - 24 hour (AID 1224867); note: nearly all actives have a fitted effect of over 50% in size
In short: (§1)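 Luminescence read-out: viable HepG2 cells reduce a prosubstrate to a NanoLuc substrate, giving a signal proportional to live cell number. Reads taken at 0, 8, 16, 24, 32 and 40 h of compound exposure at 37 C.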

[6] = qHTS RealTime-Glo MT Cell Viability Assay in HEK293 cells - 32 hour (AID 1224868); note: nearly all actives have a fitted effect of over 50% in size; note: potency is the fitted concentration of half-maximal effect
In short: (§2)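 Nonlytic real-time viability readout: viable cells convert prosubstrate to NanoLuc substrate, giving luminescence proportional to live cell number. HEK293, 600 cells/well, compound added after 5 h, continuous culture at 37 C.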

[7] = A CellTox Green Cytotoxicity Assay to monitor cytotoxicity in HEK293 cells - 0 hour (AID 1224869); note: nearly all actives have a fitted effect of over 50% in size
In short: (§3)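 Dead-cell fluorescence measured kinetically: asymmetric cyanine dye, HEK293, 600 cells/well, 5 h settle, 23 nL cpd/DMSO, 37 C, reads 0–40 h every 8 h.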

[8] = A CellTox Green Cytotoxicity Assay to monitor cytotoxicity in HEK293 cells - 40 hour (AID 1224871); note: nearly all actives have a fitted effect of over 45% in size; note: potency is the fitted concentration of half-maximal effect
In short: as §3

[9] = qHTS RealTime-Glo MT Cell Viability Assay in HepG2 cells - 8 hour (AID 1224873); note: nearly all actives have a fitted effect of over 55% in size
In short: (§4)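 HepG2 cells (600/well) mixed with RealTime-Glo MT reagent, settled 5 h at 37 C/5% CO2 before compound addition. Nonlytic NanoLuc luminescence from viable-cell prosubstrate reduction read repeatedly during 40 h treatment at 37 C.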

[10] = qHTS RealTime-Glo MT Cell Viability Assay in HEK293 cells - 40 hour (AID 1224874); conditions: RealTime-Glo luminescence; max response: stronger effect = lower value; note: nearly all actives have a fitted effect of over 50% in size; note: potency is the fitted concentration of half-maximal effect
In short: (§5)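 600 HEK293 cells per well, dispensed already mixed with RealTime-Glo MT reagents. Compound dosing came 5 h later. The same wells were read for luminescence at 0, 8, 16, 24, 32 and 40 h of exposure at 37 C.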

[11] = A CellTox Green Cytotoxicity Assay to monitor cytotoxicity in HEK293 cells - 24 hour (AID 1224875); note: nearly all actives have a fitted effect of over 45% in size
In short: as §3

[12] = A CellTox Green Cytotoxicity Assay to monitor cytotoxicity in HepG2 cells - 16 hour (AID 1224876); note: nearly all actives have a fitted effect of over 45% in size
In short: (§6)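 First, HepG2 cells (600/well) mixed with reagent were plated; second, after 5 h at 37 C they received compounds via pintool; third, fluorescence was measured at 0 h through 40 h at 8 h intervals.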

[13] = qHTS RealTime-Glo MT Cell Viability Assay in HepG2 cells - 32 hour (AID 1224877); note: nearly all actives have a fitted effect of over 55% in size
In short: as §1

[14] = A CellTox Green Cytotoxicity Assay to monitor cytotoxicity in HepG2 cells - 24 hour (AID 1224878); note: nearly all actives have a fitted effect of over 45% in size; note: potency is the fitted concentration of half-maximal effect
In short: as §6

[15] = A CellTox Green Cytotoxicity Assay to monitor cytotoxicity in HepG2 cells - 40 hour (AID 1224879); note: nearly all actives have a fitted effect of over 40% in size; note: potency is the fitted concentration of half-maximal effect
In short: as §6

[16] = qHTS RealTime-Glo MT Cell Viability Assay in HEK293 cells - 0 hour (AID 1224880)
In short: as §5

[17] = qHTS assay to identify small molecule agonists of the hypoxia (HIF-1) signaling pathway - cell viability counter screen (AID 1224844; calls by dose curve; note: nearly all actives have a fitted effect of over 50% in size)
In short: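 Viability counter screen: HRE-bla ME-180 cells plated 5 hrs before compound addition, treated 17 hrs at 37C and 5% CO2, then CellTiter-Glo added after the FRET reporter read; luminescence after 30 min.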

[18] = qHTS RealTime-Glo MT Cell Viability Assay in HepG2 cells - 40 hour (AID 1224870); note: nearly all actives have a fitted effect of over 50% in size
In short: as §4

[19] = qHTS RealTime-Glo MT Cell Viability Assay in HEK293 cells - 16 hour (AID 1224872); note: nearly all actives have a fitted effect of over 50% in size; note: potency is the fitted concentration of half-maximal effect
In short: as §2

[20] = qHTS assay to identify small molecule antagonists of the estrogen related receptor (ERR) signaling pathway from Tox21 library (AID 1224848); note: nearly all actives have a fitted effect of over 50% in size; note: potency is the fitted concentration of half-maximal effect
In short: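 Compounds dissolved in DMSO are pin-transferred onto ERR reporter cells (2,000 per well) that have settled for 6 h at 37 C. Plates then incubate 18 h at 37 C before ONE-Glo luciferase reagent and a luminescence read 30 min later.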
% is set by controls: 0 for no effect and ±100 for the full control effect.

CCOc1nc(C(Cl)(Cl)Cl)ns1
inactive: Potency [1] | outcome [2] | Potency [3] | activity change, positive = activation [4] -11.7% | Potency [5] | Potency [6] | Potency [7] | Potency [8] | Potency [9] | max response [10] 3% | Potency [11] | Potency [12] | Potency [13] | Potency [14] | Potency [15] | outcome [16]

CC(=O)CC(c1ccc(Cl)cc1)c1c(O)c2ccccc2oc1=O (stereo unspecified)
inactive: Potency [17] | outcome [2] | Potency [5] | Potency [6] | Potency [7] | Potency [18] | Potency [8] | Potency [9] | max response [10] -9.42% | Potency [12] | Potency [13] | Potency [14] | Potency [15] | outcome [16]

CCOC(=O)/C=C(C)/C=C/C[C@@H](C)CCCC(C)C
inactive: Potency [17] | outcome [2] | Potency [5] | Potency [6] | Potency [7] | Potency [18] | Potency [8] | Potency [9] | max response [10] 8.55% | Potency [11] | Potency [12] | Potency [13] | Potency [14] | Potency [15] | outcome [16]

CC(CC(C#N)(c1ccccc1)c1ccccc1)N(C)C (stereo unspecified)
inactive: Potency [1] | outcome [2] | Potency [3] | Potency [5] | Potency [7] | Potency [18] | Potency [8] | Potency [19] | Potency [9] | Potency [11] | Potency [12] | Potency [13] | Potency [14] | outcome [16]

CC1=C(C(=O)Nc2ccccc2)S(=O)(=O)CCO1
inactive: Potency [3] | Potency [5] | Potency [7] | Potency [9] | Potency [11] | Potency [12] | Potency [13] | Potency [14] | Potency [15]
active: Potency [6] 48.9 µM | Potency [10] 43.6 µM

CN1C[C@@H](NS(=O)(=O)N(C)C)C[C@@H]2c3cccc4c3c(cn4C)C[C@H]21
inactive: Potency [17] | outcome [2] | Potency [3] | Potency [5] | Potency [6] | Potency [7] | Potency [18] | Potency [9] | max response [10] -20.7% | Potency [11] | Potency [12] | Potency [13] | Potency [14] | Potency [15] | outcome [16]

CCCCOC(=O)c1ccccc1N
inactive: Potency [17] | outcome [2] | Potency [5] | Potency [6] | Potency [7] | Potency [9] | max response [10] 0.429% | Potency [12] | Potency [13] | outcome [16]
active: Potency [8] 49.3 µM | Potency [14] 49.3 µM | Potency [15] 55.3 µM

OC(c1ccccc1)(c1ccccc1)C1CCNCC1
inactive: Potency [17] | Potency [3] | Potency [5] | Potency [6] | Potency [7] | Potency [19] | max response [10] -12.9% | Potency [11] | Potency [12] | Potency [13] | Potency [14] | Potency [15] | outcome [16]

CCOP(=S)(OCC)SCSc1ccc(Cl)cc1
inactive: Potency [17] | outcome [2] | Potency [5] | Potency [6] | Potency [7] | Potency [18] | Potency [8] | Potency [19] | max response [10] -2.07% | Potency [11] | Potency [12] | Potency [13] | Potency [14] | Potency [15] | outcome [16]

CC(C)COP(=O)(OCC(C)C)OCC(C)C
inactive: Potency [17] | outcome [2] | Potency [20] | activity change, positive = activation [4] -2.2% | Potency [5] | Potency [6] | Potency [7] | Potency [19] | Potency [9] | max response [10] 0.408% | Potency [11] | Potency [12] | Potency [13] | Potency [14] | Potency [15]

Cc1ccccc1CO[C@@H]1C[C@@]2(C(C)C)CC[C@]1(C)O2
inactive: Potency [17] | outcome [2] | Potency [5] | Potency [6] | Potency [7] | Potency [18] | Potency [9] | max response [10] -15.4% | Potency [12] | Potency [13] | Potency [14] | Potency [15] | outcome [16]

O=C1OC(=O)C2C1C1(Cl)C(Cl)=C(Cl)C2(Cl)C1(Cl)Cl (stereo unspecified)
inactive: Potency [1] | outcome [2] | Potency [3] | Potency [5] | Potency [6] | Potency [7] | Potency [18] | Potency [8] | Potency [19] | Potency [9] | max response [10] -0.525% | Potency [11] | Potency [12] | Potency [13] | Potency [14] | Potency [15] | outcome [16]

CC(C)CP(=S)(S)CC(C)C
inactive: Potency [1] | outcome [2] | Potency [3] | Potency [5] | Potency [6] | Potency [7] | Potency [18] | Potency [8] | max response [10] 3.1% | Potency [11] | Potency [12] | Potency [13] | Potency [14] | Potency [15] | outcome [16]

CCCSC(=O)N(CCC)CCC
inactive: Potency [17] | outcome [2] | Potency [3] | Potency [5] | Potency [6] | Potency [7] | max response [10] 7.77% | Potency [11] | Potency [12] | Potency [13] | Potency [14] | Potency [15] | outcome [16]

CCC(C)(C)c1cc(-n2nc3ccccc3n2)c(O)c(C(C)(C)CC)c1
inactive: Potency [1] | outcome [2] | Potency [3] | activity change, positive = activation [4] -66.5% | Potency [5] | Potency [7] | Potency [18] | Potency [8] | Potency [11] | Potency [12] | Potency [13] | Potency [14] | Potency [15] | outcome [16]
active: Potency [6] 22.2 µM | Potency [19] 24.9 µM | Potency [10] 22.2 µM

CCCCOP(=O)(O)OCCCC
inactive: Potency [17] | outcome [2] | Potency [5] | Potency [6] | Potency [7] | Potency [18] | Potency [19] | Potency [9] | max response [10] 0.827% | Potency [11] | Potency [12] | Potency [13] | Potency [14] | Potency [15] | outcome [16]

C[C@H]1CCC[C@H](O)CCCCCc2cc(O)cc(O)c2C(=O)O1
active: Potency [20] 54.9 µM | Potency [6] 34.9 µM | Potency [10] 24.7 µM
inactive: Potency [17] | outcome [2] | activity change, positive = activation [4] -54.5% | Potency [7] | Potency [18] | Potency [8] | Potency [9] | Potency [11] | Potency [12] | Potency [13] | Potency [14] | outcome [16]
